Screening data deposited in PubChem by National Center for Advancing Translational Sciences (NCATS).
Compounds with a hit are over-represented: about 6.5% of the library has one in this group of screens.
Giardia kill: Small Molecules that selectively kill Giardia lamblia: qHTS. 0.15% of 340,000 active. Giardia lamblia trophozoite viability. AID 540267, 2011. activity change, % at 7.66 µM, hits read low; in the data active means activity change below about -80%; inconclusive means between about -30% and that limit;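 further: parasites exposed to compound for two days anaerobically before the ATP read; on the % scale 0 is the no-effect control and ±100 the full control effect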
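Trophozoites 100 cells/well + cpd; 48 hrs, 37 deg C, anaerobic. ATPLite 1-Step added, 15-30 min RT, luminescence read (ATP-based viability).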
IL1B secr inh: qHTS for Inhibitors of Inflammasome Signaling: IL-1-beta AlphaLISA Primary Screen | THP-1 LPS/ATP IL-1B secretion, AlphaLISA, 16 h; hits give low values | activity change, % at 57.5 µM | 4.7% of 360,000 active | AID 743279, 2014; in the data active means activity change below about -50%; inconclusive means mostly about -30% to -49%; further: on the % scale 0 is the no-effect control and ±100 the full control effect
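THP-1 cells pretreated 1 hr with compounds (up to 57.5 uM final), then stimulated with LPS (250 ng/mL final) plus ATP (1.25 mM final); secreted IL-1B measured by AlphaLISA after 16 hr, decreased signal indicating inhibition.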
HepG2 tox: qHTS for Inhibitors of TGF-b: Cytotox Counterscreen. HepG2 CAGA-GFP viability, ATP luminescence, 18 h. Potency, µM (titrated, usually from 46.1 µM), for inactives: at the highest dose activity change, negative = cytotoxicity, usual class: cytotoxic. 0.76% of 410,000 active. AID 588856, 2011; further: potency means the concentration at half of the fitted maximal effect
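HepG2 CAGA-GFP cells (1000/well, DMEM with 1% FBS) received compound, then TGF-beta at 500 pg/mL final, and were incubated 18 hours at 37 degrees C. Viability was read by CellTiter-Glo luminescence. Media-only wells were set as complete cell-killing and DMSO as no toxicity.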
HT1080 IDH1KD tx: qHTS for induction of synthetic lethality in tumor cells producing 2HG: qHTS for the HT-1080-IDH1KD cell line. HT-1080 IDH1 knockdown viability, ATP luminescence, 48 h. Potency, µM (titrated, usually from 46.1 µM), without a hit: at the highest dose activity, negative = toxicity, hits mostly cytotoxic. 2% of 360,000 active. AID 686971, 2013;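 further: potency means the concentration at half of the fitted maximal effect; 0% = DMSO wells and -100% = cell-free medium wells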
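Cytotoxicity counter-line: IDH1KD HT-1080, 48 h, CellTiter-Glo. Curves classed by r2, magnitude and activity.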
HT1080-NT tox: qHTS for induction of synthetic lethality in tumor cells producing 2HG: qHTS for the HT-1080-NT fibrosarcoma cell line; 1.6% of 360,000 active; Potency, µM (titrated, usually from 46.1 µM), for inactives: at the highest dose activity, negative = less viability, most hits filed as cytotoxic; HT-1080-NT fibrosarcoma viability, CellTiter-Glo ATP luminescence, 48 h;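 further: NT is the 2HG producing partner of a matched IDH1 knockdown line; potency means the concentration at half of the fitted maximal effect; 0% = DMSO-treated cells and -100% = media-only wells without cells; nearly all actives have a fitted effect of over 55% in size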
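Compounds were tested in concentration-response format on HT-1080-NT cells for 48 hours at 37 degrees C. Cell viability came from CellTiter-Glo luminescence; curves were classified by r2, response magnitude and activity.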
TGFb SMAD3 inh: qHTS for Inhibitors of TGF-b; HepG2 CAGA-GFP TGF-b/SMAD3 reporter, GFP fluorescence, 18 h; TGF-beta stimulated, 500 pg/mL final; Potency, µM (highest dose often 46.1 µM), for inactives: at the top dose activity, negative = inhibition, most hits filed as inhibitors; 1.2% of 410,000 active; further: potency means the concentration at half of the fitted maximal effect; on the % scale 0 is the no-effect control and ±100 the full control effect; nearly all actives have a fitted effect of over 65% in size
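Read-out: total well GFP (ex488/em500-530) summed from mean per-cell fluorescence. Cells: HEPG2 CAGA-GFP, 1% FBS DMEM, 18 h at 37 degrees C with 500 pg/mL final TGF-beta. Unstimulated wells served as the full-inhibition control; stimulated DMSO wells = 0%.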
Starred values were filed as active, the others as inactive; u = inconclusive; x = no result shown. Unless noted, the call rests on the fitted dose curve; in most records, active means well fitted curve in the direction sought with a large enough effect; inconclusive means small, poorly fitted or top-dose-only effect, or another doubt; inactive means no such curve, though single readings can be large; an effect the other way counts as inactive or inconclusive.

SMILES | Giardia kill | IL1B secr inh | HepG2 tox | HT1080 IDH1KD tx | HT1080-NT tox | TGFb SMAD3 inh
CCC(C)N(C(=O)c1csnn1)C(C(=O)NC1CCCC1)c1ccc(F)cc1 (configuration not stated) | -19 | 17 | 12% | 9% | 14% | 8%
CCOC(=O)c1cnc2ccc(C)cc2c1NCCc1ccc(OC)c(OC)c1 | x | x | -51% | x | x | 11µM*
O=C(C=Cc1ccccn1)c1ccccc1O | -3 | -94* | -42% | -15% | 0% | u
O=C1Nc2ccccc2SC1=Cc1ccccc1 | x | u | -22% | -26% | -5% | -9%
O=C1/C(=C/c2cccc(O)c2)SC(=S)N1CC1CCCO1 (configuration not stated) | 15 | u | -42% | -2% | -5% | u
CC(C)(C)c1cc(NC(=O)c2cccs2)no1 | -1 | -51* | -36% | -24% | -21% | 10%
CCOC(=O)C1(Cc2ccccc2)CCCN(CCCn2cccn2)C1 (configuration not stated) | 3 | 27 | -37% | 26% | 0% | u
CCCN(CCC)c1nc(-c2ccccc2F)nc2ccccc12 | x | x | -12% | x | x | -22%
Cc1cc(N(CCO)CCO)ccc1C(c1ccc(N(CCO)CCO)cc1C)c1ccccc1Cl | 10 | -68* | -109% | -6% | -14% | u
COc1ccc2c(-c3ccccc3)cc(SCC(=O)N(C)C)nc2c1 | -6 | -68* | -22% | -16% | 0% | -19%
O=C(Nc1ccc(N2CCN(Cc3ccccc3F)CC2)cc1)c1ccc([N+](=O)[O-])o1 | -96* | -103* | -47% | -6% | 15µM* | u
COc1cccc(CNC(=O)CCC2CCCN(C(=O)c3ccoc3)C2)c1 (configuration not stated) | 5 | 13 | -9% | -1% | 11% | -2%
CN(C)CCCN(C(=O)c1ccco1)c1nc2ccc(Cl)cc2s1 | 16 | -16 | -32% | 18µM* | u | u
COc1ccc(C(C)C)cc1S(=O)(=O)NCC1CCCO1 (configuration not stated) | -5 | -6 | -53% | 2% | -8% | -3%
FC(F)Oc1ccc(NC(=S)Nn2cnnc2)cc1 | -7 | 4 | 2% | -1% | 2% | 16µM*
Cc1ccc(NC(=O)Nc2nnc(Cc3ccc([N+](=O)[O-])cc3)s2)cc1C | 25 | 18 | 0% | u | u | u
COc1ccccc1CN(C)C(=O)CN1CCN(C(=O)c2cccs2)CC1 | -22 | 4 | 7% | -3% | -3% | 8%
C=CCOc1ccc(Br)cc1CNC(C)(C)CO | 6 | -7 | -6% | 11% | -7% | -12%
CC(C)=CCc1cc([C@@H]2COc3c(ccc4c3C=CC(C)(C)O4)C2)c(O)cc1O | -9 | -51* | 16µM* | u | u | 14µM*
COc1ccccc1N1CCN(C(=O)c2ccc(Cl)c(S(=O)(=O)NCc3ccco3)c2)CC1 | 2 | -6 | -14% | 7.1µM* | 8.9µM* | -7%
COC(=O)c1sc(NC(=O)c2ccco2)c(C#N)c1C | 10 | 3 | 3% | 11% | 9% | 4%
CCOC(=O)CCC(=O)Nc1ccc(S(=O)(=O)N2CCCCC2)cc1 | -13 | 3 | -26% | 9% | 1% | 2%
CCc1ccc(C2=NN(CCC(=O)NC3CCCCCC3)C(=O)CC2)cc1 | -20 | -2 | -18% | -9% | 1% | u
CC(C)S(=O)(=O)c1oc(-c2cccs2)nc1S(=O)(=O)c1ccc(F)cc1 | x | x | 3.5µM* | x | x | 2.5µM*
Cc1ccc(S(=O)(=O)N(CCCN2CCCC2=O)Cc2cc3c(C)ccc(C)c3[nH]c2=O)cc1 | 1 | -2 | -21% | 9% | 14% | -19%
SMILES | Giardia kill | IL1B secr inh | HepG2 tox | HT1080 IDH1KD tx | HT1080-NT tox | TGFb SMAD3 inh
Cc1c(Cl)cccc1NC(=O)CC(c1cccs1)N1Cc2ccccc2C1=O (configuration not stated) | x | x | -17% | x | x | u
Nc1nnc(-c2ccc([N+](=O)[O-])o2)s1 | u | 2 | -99% | -18% | 23µM* | u
C=CCOCCN(C)C1=NS(=O)(=O)c2cc([N+](=O)[O-])ccc21 | -2 | u | 14µM* | u | -1% | u
COc1cc(OC)c2c(-c3cccc(-c4ccc(C(C)=O)cc4)c3)cc(=O)oc2c1 | 2 | 55 | 2% | 3.3µM* | 5.2µM* | u
FC(F)(F)c1ccc(C2[C@H]3CN(Cc4cccnc4)[C@H](c4ccccc4)C34CC2(c2cccnc2)C4)cc1 (some centres not stated) | 7 | -14 | -105% | u | u | 8.9µM*
CCCCCCCCCCCC(=O)NC(C(=O)OCC)C(O)c1cccc([N+](=O)[O-])c1 (configuration not stated) | 4 | -79* | -72% | u | u | u
C[C@@H]1CN([C@@H](C)CO)C(=O)c2cc(Br)cnc2O[C@H]1CN(C)C(=O)NC1CCCC1 | x | 22 | -2% | 11% | 14% | -16%
CCOC(=O)Cn1c(=O)oc2cc(S(=O)(=O)N(C)c3cccc(C)c3)ccc21 | -8 | 22 | 13% | 0% | -6% | 1%
COc1cccc(CNC(=O)C2Cc3ccccc3CN2C(C)=O)c1 (configuration not stated) | 24 | 36 | 1% | 7% | 8% | 7%
Cc1nn(C2CCS(=O)(=O)C2)c(C)c1C=O (configuration not stated) | -19 | 29 | 1% | 18% | 10% | 0%
CCCN(Cc1cccs1)C(=O)Nc1ccc(Br)c(C)c1 | x | x | -28% | x | x | 11µM*
Cc1ccc(CNS(=O)(=O)/C=C/c2ccc3c(c2)OCO3)cc1 | 10 | -6 | 3% | 3% | -1% | -3%
CC1CCCN(C(=O)c2ccc(CNc3c(N4CCCCC4)c(=O)c3=O)cc2)C1 (configuration not stated) | -26 | 7 | 0% | 2% | 11% | 4%
CC(=O)Nc1ccc(S(=O)(=O)N(C)CC(=O)OCC(=O)N2CCc3ccccc32)cc1 | 3 | 7 | 2% | 8% | 14% | -4%
